From PubChem BioAssay
hNpr1 antagonist: Natriuretic polypeptide receptor (hNpr1) antagonism - Primary qHTS | Atrial natriuretic peptide receptor 1 (Homo sapiens), P16066 | HEK293 hNpr1 GloSensor cGMP, ANP-stimulated luminescence | Potency, µM (series often up to 46.3 µM), for inactives: top-dose activity change, negative = inhibition, usual class: inhibitors | 76,000 compounds, 1.6% hits | AID 1347048, 2019; calls by dose curve; note: % is set by controls: 0 for no effect and ±100 for the full control effect; nearly all actives have a fitted effect of over 60% in size
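Compound pre-incubated 30 min at room temperature on GloSensor-loaded HEK293 cells stably carrying hNpr1 and the pGS-40F cGMP biosensor. Stimulation uses hNppA at 0.1 nM final; luminescence is taken at baseline and 20 min post-agonist.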
SNCA expr inh: Primary qHTS assay for inhibitors of alpha-synuclein gene (SNCA) expression; HEK-293 SNCA-luciferase knock-in, luminescence, 24 h; Potency, µM (series often up to 57.2 µM), inactives show at the highest dose activity change, negative = inhibition, hits mostly inhibitors; 140,000 compounds, 0.17% hits; AID 1671194, 2021;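 note: plate controls were DMSO cells for no effect and cell-free wells for full effect; nearly all actives have a fitted effect of over 45% in size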
HEK cytotox: Cytotoxic Profiling in HEK 293 Cell Line of Diverse Libraries Using Quantitative High-Throughput Screening. HEK 293 viability, ATP luminescence (CellTiter-Glo), 48-72 h. Potency, µM (doses to about 115 µM), for inactives: top-dose activity change, negative = cytotoxicity, actives largely listed as inhibitors. 94,000 compounds, 6.6% hits; note: % is set by controls: 0 for no effect and ±100 for the full control effect; nearly all actives have a fitted effect of over 60% in size
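Cells seeded first (HEK 293, 250 cells/well), then compound added by pintool. Incubation ran 48 or 72 hr at 37 degree Celsius. CellTiter-Glo was added and luminescence imaged after 10 min at room temperature.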
SNCA viab count: GF-AFC viability counterscreen for inhibitors of alpha-synuclein gene (SNCA) expression | 150,000 compounds, 0.12% hits | HEK-293-SNCA-luc viability, GF-AFC fluorescence, 24 h | Potency, µM (doses to about 57.1 µM), inactives show top-dose activity change, negative = cytotoxicity, hits mostly cytotoxic | AID 1671193, 2021;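 note: 0% = DMSO-treated cells and -100% = medium-only wells without cells; nearly all actives have a fitted effect of over 30% in size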
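HEK-293-SNCA-luc cells (1500/well) plated 24 h, then exposed 24 h to a dilution series; GF-AFC added 30 min at 37C, fluorescence 405/540 nm; normalised to medium-only and DMSO wells, Hill fit.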
3T3 cytotox: Cytotoxic Profiling in NIH 3T3 Cell Line of Diverse Libraries Using Quantitative High-Throughput Screening | NIH 3T3 viability, CellTiter-Glo ATP luminescence, 48-72 h | Potency, µM (highest dose often 96.7 µM), without a hit: top-dose activity change, negative = cytotoxicity, most hits filed as inhibitors | 94,000 compounds, 4.3% hits; note: % is set by controls: 0 for no effect and ±100 for the full control effect; nearly all actives have a fitted effect of over 55% in size
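Cytotoxicity was measured by CellTiter-Glo ATP luminescence after 48 or 72 h compound exposure at 37 °C. Mouse NIH 3T3 fibroblasts were seeded at 400 cells/well and dosed by 23 nL pin transfer.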
FLuc inh-1: Firefly luciferase inhibition profiling of diverse chemical library using quantitative high-throughput screening; purified P. pyralis luciferase, luminescence, biochemical; Potency, µM (series often up to 115 µM), actives largely listed as inhibitors; 76,000 compounds, 2.5% hits; AID 1347043, 2019; note: % is set by controls: 0 for no effect and ±100 for the full control effect; nearly all actives have a fitted effect of over 65% in size
Target sequence (P08659 whole entry, looked up): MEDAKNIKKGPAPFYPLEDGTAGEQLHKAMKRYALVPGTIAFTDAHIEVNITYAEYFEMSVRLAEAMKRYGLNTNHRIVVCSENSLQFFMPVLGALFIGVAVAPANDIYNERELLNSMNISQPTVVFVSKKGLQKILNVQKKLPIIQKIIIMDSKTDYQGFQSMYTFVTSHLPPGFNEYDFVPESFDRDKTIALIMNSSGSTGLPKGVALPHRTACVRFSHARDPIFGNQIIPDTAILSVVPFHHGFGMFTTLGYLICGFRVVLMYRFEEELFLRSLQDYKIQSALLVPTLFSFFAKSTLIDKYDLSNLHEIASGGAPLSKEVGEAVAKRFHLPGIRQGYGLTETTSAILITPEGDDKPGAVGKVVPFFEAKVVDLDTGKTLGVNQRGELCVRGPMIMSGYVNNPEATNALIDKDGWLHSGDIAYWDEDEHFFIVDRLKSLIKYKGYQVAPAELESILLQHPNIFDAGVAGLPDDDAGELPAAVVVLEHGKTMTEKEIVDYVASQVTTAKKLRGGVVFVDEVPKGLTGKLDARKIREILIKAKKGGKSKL
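Cell-free enzyme assay, 10nM P. pyralis luciferase, luciferin and ATP each at 10uM. Inhibition profiled over a 6-point titration, read as luminescence.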
FLuc SDR -ATP: Firefly luciferase (FLuc-C-HiBiT) SDR gain of signal screen - without ATP | 1,300 compounds, 7.8% hits | Purified FLuc-C-HiBiT, Nano-Glo HiBiT luminescence, no ATP | Potency, µM (top dose mostly 32.7 µM), inactives show at the top dose activation (signal gain), most hits filed as activators | shares compounds with FLuc inh-1; note: nearly all actives have a fitted effect of over 55% in size
FLuc SDR ATP: Firefly luciferase (FLuc-C-HiBiT) SDR gain of signal screen - plus ATP. purified FLuc-C-HiBiT + ATP, HiBiT complementation luminescence. shares compounds with FLuc inh-1. Potency, µM (titrated, usually from 32.7 µM), without a hit: at the top dose activation (gain of signal), most hits filed as activators. 1,300 compounds, 8.7% hits;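 note: signal reports ligand binding via conformational change of the enzyme rather than luciferase catalysis; % of control where 0% means no effect; nearly all actives have a fitted effect of over 55% in size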
FLuc inh-2: Firefly luciferase (FLuc-C-HiBiT) enzymatic inhibition screen - Functional assay; shares compounds with FLuc inh-1; AID 1963320, 2024; Potency, µM (top dose mostly 32.7 µM), for the others: at the top dose activity change, negative = inhibition, hits mostly inhibitors; purified FLuc-C-HiBiT enzyme, luciferin luminescence; 1,300 compounds, 42% hits; note: % is set by controls: 0 for no effect and ±100 for the full control effect; nearly all actives have a fitted effect of over 70% in size
* marks the source's active call; other numbers are inactive results; i = inactive; ? = inconclusive; · = no result shown; [ ] = remark or other dose. A selection: hits, their analogues and other compounds. The true share with any hit is near 7.2%. Unless noted, calls come from the whole dose curve; as a rule, active = well fitted curve in the direction sought with a large enough effect; inconclusive = small, poorly fitted or top-dose-only effect, or another doubt; inactive = no such curve, though single readings can be large; an effect the other way counts as inactive or inconclusive. Potency is the fitted concentration of half-maximal effect.

SMILES | hNpr1 antagonist | SNCA expr inh | HEK cytotox | SNCA viab count | 3T3 cytotox | FLuc inh-1 | FLuc SDR -ATP | FLuc SDR ATP | FLuc inh-2
CCCn1ncc(-c2nc(-c3ccncc3)no2)c1C | ? | -57% | 35µM* | 1% | ? | 2.5µM* | ? | ? | 8.8µM*
COc1ccc2cc(-c3nc4ccc(C(=O)O)cc4[nH]3)c(=O)oc2c1 | · | -55% | · | ? | · | · | 0.79µM* | 0.02µM* | 0.016µM*
COc1ccc(C)cc1-c1ccc(COc2ccc3c(cnn3CCC(=O)O)c2)cc1 | -1%[70.6 µM] | -10%[87.6 µM] | ? | -1%[87.6 µM] | -16%[138 µM] | i | · | · | ·
C#CCn1c(/C=C/c2ccc(Cl)cc2)nc2ccccc21 | · | -67% | · | -25% | · | · | 3.9µM* | ? | 0.62µM*
COc1ccc(C(=O)NCC2Cc3cc(C)cc(-c4nc5ccccc5s4)c3O2)c(OC)c1OC (configuration not stated) | · | · | · | · | · | · | 15% | 11% | 1%
Cc1oc(C(O)c2cccc(O)c2)nc1C(=O)Nc1ccc2c(c1)CNC2=O (configuration not stated) | -4%[70.6 µM] | 6%[87.6 µM] | -17%[172 µM] | 3%[87.6 µM] | ? | i | · | · | ·
CCc1ccc(-c2nc(CSCC(=O)NCc3ccc(C)cc3)c(C)o2)cc1 | · | ? | · | 4% | · | · | 19% | 12% | ?
Cc1ccc(/C=C/c2nc3ccccc3n2S(=O)(=O)c2cccc(Cl)c2)cc1 | · | ? | · | -13% | · | · | 0.56µM* | 0.7µM* | 0.12µM*
COc1ccccc1-n1c(=O)c(C(=O)N2CCC(c3ccccc3)CC2)nc2cccnc21 | · | 11% | i | -9% | -3% | · | · | · | ·
C[C@@H]1C(=O)O[C@H]2[C@H]1CC[C@@]1(C)Cc3sc(NS(=O)(=O)c4ccc5c(c4)CN(C(=O)C(F)(F)F)CC5)nc3[C@@H](C)[C@H]21 | -2% | 8% | -17% | 3% | -23% | i | · | · | ·
CCOc1ccc(-c2nc(CSCC(=O)NCc3ccc(C)cc3)c(C)o2)cc1 | · | ? | · | 3% | · | · | · | · | ·
CSc1ccc(-c2cccc(C(=O)NCCNC(=O)C3CC3)c2)cc1 | · | 12% | ? | -5%[12.5 µM] | ? | · | · | · | ·
O=C(CCC1CCCC1)N1CCC(N2C(=O)[C@H]3CN(Cc4ccccc4)C[C@H]3C2=O)CC1 | · | -19% | ? | 5% | ? | · | · | · | ·
